High-throughput results: PubChem BioAssay, National Center for Advancing Translational Sciences (NCATS)
Most compounds without a hit are left out; they make up all but 10% or so of the library.
NIH3T3 tox = cytotoxic compounds in NIH 3T3 cells. NIH 3T3 viability, CellTiter-Glo ATP luminescence, 48-72 h. Potency, µM (titrated, usually from 96.7 µM), for inactives: at the highest dose activity change, negative = cytotoxicity, hits mostly inhibitors. 94,000 compounds, 4.3% hits. AID 1345082; note: nearly all actives have a fitted effect of over 55% in size
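NIH 3T3 cells at 400 cells/well received 23 nL of compound by pintool and were incubated 48 or 72 h at 37 °C. Viability was read as ATP-coupled CellTiter-Glo luminescence.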
FLuc inh = inhibitors of firefly (Photinus pyralis) luciferase; P08659; purified P. pyralis luciferase, luminescence, biochemical; Potency, µM (series often up to 115 µM), usual class: inhibitors; 76,000 compounds, 2.5% hits; note: nearly all actives have a fitted effect of over 65% in size
Target sequence (P08659 whole entry, looked up): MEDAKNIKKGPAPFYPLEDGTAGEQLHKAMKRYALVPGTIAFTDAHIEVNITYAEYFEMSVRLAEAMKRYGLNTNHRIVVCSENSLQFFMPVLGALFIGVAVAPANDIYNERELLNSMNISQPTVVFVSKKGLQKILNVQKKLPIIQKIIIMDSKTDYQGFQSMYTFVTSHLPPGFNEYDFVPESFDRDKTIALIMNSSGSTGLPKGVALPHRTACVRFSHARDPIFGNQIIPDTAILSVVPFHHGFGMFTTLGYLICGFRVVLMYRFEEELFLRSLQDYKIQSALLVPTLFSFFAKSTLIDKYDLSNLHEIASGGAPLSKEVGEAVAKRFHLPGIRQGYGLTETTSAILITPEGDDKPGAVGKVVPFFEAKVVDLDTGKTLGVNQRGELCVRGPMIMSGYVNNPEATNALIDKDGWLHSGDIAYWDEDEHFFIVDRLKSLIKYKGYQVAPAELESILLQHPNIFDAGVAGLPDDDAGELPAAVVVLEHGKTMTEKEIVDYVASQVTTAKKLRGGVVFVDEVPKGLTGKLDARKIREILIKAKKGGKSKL
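FLuc 10nM, D-luciferin 10uM, ATP 10uM, Mg acetate 10mM, Tris acetate pH 7.5, Tween/BSA; cpd qHTS; enzyme added last; CCD luminescence.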
NPR1 antag = blocks ANP-stimulated signaling of human Npr1 receptor. HEK293 hNpr1 GloSensor cGMP, ANP-stimulated luminescence. Potency, µM (titrated, usually from 46.3 µM), without a hit: at the highest dose activity change, negative = inhibition, hits mostly inhibitors. 76,000 compounds, 1.6% hits. AID 1347048; calls by dose curve; note: nearly all actives have a fitted effect of over 60% in size
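Compound pre-incubated 30 min at room temperature on GloSensor-loaded HEK293 cells stably carrying hNpr1 and the pGS-40F cGMP biosensor. Stimulation uses hNppA at 0.1 nM final; luminescence is taken at baseline and 20 min post-agonist.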
GPT2 inh = GPT2 alanine aminotransferase inhibition | Q8TD30 | Recombinant GPT2, coupled pyruvate oxidase/HRP Amplex Red fluorescence | Potency, µM (titrated, usually from 57.7 µM), inactives show at the top dose activity change, negative = inhibition, usual class: inhibitors | 100,000 compounds, 0.25% hits | AID 1671188; note: nearly all actives have a fitted effect of over 60% in size
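Fluorescence read-out: pyruvate from GPT2 turnover coupled to pyruvate oxidase, HRP and Amplex Red (0.2mM ThPP, 0.2U/mL PO and HRP, 50uM Amplex final). Substrates 250uM a-KG, 2mM L-alanine; enzyme 10ng/uL; 30 min RT.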
HEK293 tox = HEK 293 cell cytotoxicity; HEK 293 viability, ATP luminescence (CellTiter-Glo), 48-72 h; Potency, µM (top dose mostly 115 µM), inactives show at the top dose activity change, negative = cytotoxicity, actives largely listed as inhibitors; 94,000 compounds, 6.6% hits; AID 1345083; note: nearly all actives have a fitted effect of over 60% in size
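CellTiter-Glo luminescence (cellular ATP) was read after 48 or 72 hr of compound exposure at 37 degree Celsius. Cells were HEK 293 plated at 250 cells/well.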
* = called active by the depositor; i = inactive; ? = inconclusive; / = not tested or not shown; ! = a repeat was not active; [ ] = dose if it differs, or a comment. Unless noted, calls come from the whole dose curve; as a rule, active = well fitted curve in the direction sought with a large enough effect; inconclusive = small, poorly fitted or top-dose-only effect, or another doubt; inactive = no such curve, though single readings can be large; an effect the other way counts as inactive or inconclusive. % is set by controls: 0 for no effect and ±100 for the full control effect; potency is the fitted concentration of half-maximal effect.

SMILES	NIH3T3 tox	FLuc inh	NPR1 antag	GPT2 inh	HEK293 tox
COCCNC(=O)C1(C)CCc2cnc(Nc3ccccc3)nc21 (centres undefined)	79µM*	i	5%[70.6 µM]	i	?
O=C(CC(c1ccc(Cl)cc1)c1c[nH]c2ccc([N+](=O)[O-])cc12)N1CCOCC1 (centres undefined)	?	i	?	-19%	40µM*
Cc1ccc(C)c(-c2cc3c(=O)n(CCNC(=O)c4ccc(F)cc4Cl)ccn3n2)c1	32µM*	i	-19%	i	40µM*
COc1ncccc1-c1cnc2[nH]cc(CC(=O)Nc3nc(C)cs3)c2c1	32µM*	i	?	i	35µM*
COc1ncccc1-c1cc2c(ccn2CC2CCN(C)CC2)c(N2CCOCC2)n1	45µM*	i	-13%[70.6 µM]	?	89µM*
CCc1ccc(NC(=O)COc2ccc(-c3nnc4n3CCCC4)cc2)cc1	-20%	i	1%	i	-4%
Cc1ccc(CNC(=O)c2ccc(NC(=O)c3cc4c(=O)[nH]c(C)cn4n3)cc2)cc1	-4%	11µM*	6%	i	?
NCc1cccc(-c2cccc(Cl)c2)c1	89µM*	/	/	-9%[88.5 µM]	?
COc1ccc(CNC(=O)CN2C(=O)NC(c3ccc(Cl)cc3)C3=C2COC3=O)cc1 (centres undefined)	?	i	-16%	i	?
CCN1C(=O)C2(CCN(S(=O)(=O)Cc3ccccc3)CC2)c2ccccc21	-4%	i	-10%	-6%	-1%
Cc1ccc(-c2cccc(CN3CCCC3C(=O)N3CCCC(C)C3)c2)cc1Cl (centres undefined)	32µM*	/	/	/	?
COc1cccc(NC(=O)c2ccc3c(c2)NC(C)(COCCN(C)C)CO3)c1 (centres undefined)	?	?	-1%[70.6 µM]	-12%[88.5 µM]	?
CCS(=O)(=O)Nc1ccc(C2(C(=O)NCc3cc(F)cc(F)c3)CCCCC2)cc1	-22%	i	-3%	i	?
COc1ccc(C(=O)N2CCC3(CC2)CC(CN2CCOCC2)N(C)C3)cc1F (centres undefined)	-19%	/	/	i	-17%
CC(CNC(=O)C1CCN(C(=O)c2ncn3c2COC(c2ccc(F)cc2)C3)CC1)c1ccccc1 (centres undefined)	-16%	?	-2%	i	-6%
CCc1nc(-c2c3n(c(=O)n(Cc4cccc(F)c4)c2=O)CCCC3)no1	-15%	i	-10%	i	-6%
COc1cccc(-c2cc(C3CCN(C(=O)Nc4ccc(F)cc4F)CC3)[nH]n2)c1	?	i	-15%	-2%	?
COCc1nnc(C2CC3(CCN(C(=O)c4ccc(OC)nc4)CC3)CN2C)o1 (centres undefined)	-7%	/	/	2%	i
COCCc1nc(-c2cnc(C3CC3)nc2)n(-c2ccc(F)cc2F)n1	89µM*	i	1%	-33%	?
COc1ccc(N2CCN(C(=O)COc3cccc(-c4nnc5n4CCCC5)c3)CC2)cc1	-13%	i	3%	i	?
COc1cccc(N2C(=O)NC(=NC3CCCCC3)C23CCCN(CCC(C)C)C3)c1 (centres undefined)	?	/	/	0%	40µM*
O=C(NCCc1ccccc1F)c1ccc2nc(-c3cccnc3Cl)oc2c1	-26%	/	/	2%	40µM*
COc1ncccc1-c1nc2cc(C(=O)Nc3cccc(Cl)c3)ccc2o1	-32%	/	/	4%	13µM*
Cc1nn2c(c1-c1ccccc1-c1ccccc1)N(C(=O)c1cccnc1)CCC2	?	i	-9%[70.6 µM]	-16%[88.5 µM]	-28%[172 µM]
Cc1noc(C)c1S(=O)(=O)N1CCC(N(CCC(C)C)C2CCOCC2)CC1	-9%	i	-18%	-8%	-3%
SMILES	NIH3T3 tox	FLuc inh	NPR1 antag	GPT2 inh	HEK293 tox
c1ccc(OCCNc2nc(-c3cccnc3)nc3c2CCNCC3)cc1	32µM*	i	?	i	?
COc1cc(OC)cc(OCc2nc3c(n2Cc2ccccc2)C(=O)N(Cc2ccccc2F)CCN3)c1	?	i	-21%	-9%	32µM*
COc1ccc(C(=O)N[C@@H]2C=C[C@@H](c3c(C)nn(-c4ccccc4)c3C)C2)cc1	?	i	-8%[70.6 µM]	-16%[88.5 µM]	?
CC(=O)Nc1ccc(CNC[C@H]2Cn3cc(-c4ccc(C)cc4)nc3CO2)cc1	?	71µM*	5%[70.6 µM]	i	?
Cc1cccc(-c2nc3ccc(C(=O)N4CCOCC4)cc3o2)n1	22µM*	/	/	?	32µM*
CC(C)c1nc2c(c(-c3ccc(Cl)cc3)n1)CN(C(=O)C(C)(C)C)CC2	?	/	/	i	40µM*
Cc1nnc2ccc(N3CCC(N[S+](C)(=O)[O-])CC3)nn12	-22%[138 µM]	/	/	/	-3%[172 µM]
COCCNC(=O)[C@@H]1C[C@@H](c2ccc(F)cc2)N([S+](=O)([O-])c2ccccc2)C1	?	i	1%[70.6 µM]	-1%[88.5 µM]	-6%[172 µM]
COc1cc(OC)c(CNC(=O)c2c(C)noc2-c2ccc(OC(F)(F)F)cc2)c(OC)c1	?	i	-13%	-11%	40µM*
Cc1ccccc1-c1nc(N2CCOCC2)cc2c1CN(Cc1ccccc1)C2=O	25µM*	i	-28%[70.6 µM]	-6%[88.5 µM]	50µM*
CCOc1ccccc1C(=O)NC1CCN(c2cnn(CC)c(=O)c2)CC1	?	i	-21%	i	-26%
COc1ccc(OC)c(CN2CCNc3cc(-c4ccnc(C)c4)ncc3C2)c1	?	?	4%[70.6 µM]	-8%[88.5 µM]	100µM*
COc1ccccc1OCCNC(=O)[C@@H]1COCC(=O)N1Cc1ccc(F)cc1	-7%	i	0%	-15%	-21%
COCCNc1ncc(-c2cccc(N)c2)c2c1OCC2	?	25µM*	-17%[70.6 µM]	5%[88.5 µM]	?
COc1cccc(-c2ccc(CN3CCCC3C(=O)NC3CCC3)cc2)c1 (centres undefined)	?	/	/	i	?
COc1ccccc1Nc1ccnc(N2CCCC(C(=O)NCc3cccc(F)c3)C2)n1 (centres undefined)	13µM*	/	/	-1%	11µM*
Clc1ccc(C2Cn3nnc(-c4noc(Cc5ccccc5Cl)n4)c3CO2)cc1 (centres undefined)	-27%	i	0%	-3%	?
CSc1ncc(CN2CCC(n3nccc3NC(=O)Cc3ccccc3)CC2)cn1	-25%	i	0%	i	-11%
Cc1ccc(Nc2ccnc(N3CCCC(C(=O)NCc4cccc(F)c4)C3)n2)cc1 (centres undefined)	?	/	/	i	50µM*
COc1ccc(-c2cc(C[C@@H]3CC[C@H](O)[C@@H](CN(Cc4cccc(OC)c4)Cc4cccc(OC)c4)O3)no2)cc1	?	?	11µM*	?	?
FC(F)(F)Oc1ccc(-c2cnc([C@@H]3COCCN3Cc3ncc[nH]3)[nH]2)cc1	?	i	-1%[70.6 µM]	-9%[88.5 µM]	?
